Assay results from PubChem BioAssay (NCATS).
Results filed as inconclusive are left out. The source made the active and inactive calls. Calls follow the shape of the dose curve; as a rule, active = well fitted curve in the direction sought with a large enough effect; inconclusive = small, poorly fitted or top-dose-only effect, or another doubt; inactive = no such curve, though single readings can be large; an effect the other way counts as inactive or inconclusive.

Key:
HEK293T [1] = assay: qHTS assay to identify novel small-molecules to repurpose for Merkel cell carcinoma treatment (AID 1296009); details: MCC and control cell lines, CellTiter-Glo viability, 72 h; at 44.8 µM (top of the series) unless noted; also: nearly all actives have a fitted effect of over 60% in size
Summary of the method: (§1)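 Viability readout: ATP luminescence (CellTiter-Glo) after 72 hr drug exposure at 37 degree celsius. Dose-response format was 8 points for NPC and 11 points for MIPE; data normalized to in-plate controls.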

C33A = assay: Primary qHTS to identify gynecologic anti-cancer compounds using libraries of approved drugs and bioactive compounds (AID 1345084); details: Gynecologic cancer cell panel viability, ATPlite luminescence, 48 h; series mostly up to 57.5 µM; also: % is scaled to controls: 0 for no effect and ±100 for the full control effect; nearly all actives have a fitted effect of over 55% in size
Summary of the method: (§2)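 Cells, 1,000 per well, plated 16 h, then exposed 48 h at 37 C to compounds. Viability by ATPlite luminescence after 15 min at room temperature.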

CASKI = assay: as above; details: Gynecologic cancer cell panel viability, ATPlite luminescence, 48 h; series mostly up to 57.5 µM
Summary of the method: as §2

Es-2 = assay: as above; details: Gynecologic cancer cell panel viability, ATPlite luminescence, 48 h; series mostly up to 57.5 µM
Summary of the method: as §2

HeLa = assay: as above; details: Gynecologic cancer cell panel viability, ATPlite luminescence, 48 h; series mostly up to 57.5 µM
Summary of the method: as §2

Hek293T [2] = assay: as above; details: Gynecologic cancer cell panel viability, ATPlite luminescence, 48 h, control line for the selectivity index; series mostly up to 57.5 µM
Summary of the method: as §2

JEG-3 = assay: as above; details: Gynecologic cancer cell panel viability, ATPlite luminescence, 48 h; series mostly up to 57.5 µM
Summary of the method: as §2

OV90 = assay: as above; details: Gynecologic cancer cell panel viability, ATPlite luminescence, 48 h; series mostly up to 57.5 µM
Summary of the method: as §2

SKOV3 = assay: as above; details: Gynecologic cancer cell panel viability, ATPlite luminescence, 48 h; series mostly up to 57.5 µM
Summary of the method: as §2

Tov-21-G = assay: as above; details: Gynecologic cancer cell panel viability, ATPlite luminescence, 48 h; series mostly up to 57.5 µM
Summary of the method: as §2

Tov112D = assay: as above; details: Gynecologic cancer cell panel viability, ATPlite luminescence, 48 h; series mostly up to 57.5 µM
Summary of the method: as §2

NIH3T3 = assay: qHTS assay to identify novel small-molecules to repurpose for Merkel cell carcinoma treatment (AID 1296009); details: MCC and control cell lines, CellTiter-Glo viability, 72 h; at 44.8 µM (top of the series) unless noted; also: nearly all actives have a fitted effect of over 60% in size
Summary of the method: as §1

CAOV3 = assay: Primary qHTS to identify gynecologic anti-cancer compounds using libraries of approved drugs and bioactive compounds (AID 1345084); details: Gynecologic cancer cell panel viability, ATPlite luminescence, 48 h; series mostly up to 57.5 µM; also: % is scaled to controls: 0 for no effect and ±100 for the full control effect; nearly all actives have a fitted effect of over 55% in size
Summary of the method: as §2

PA-1 = assay: as above; details: Gynecologic cancer cell panel viability, ATPlite luminescence, 48 h; series mostly up to 57.5 µM
Summary of the method: as §2

O=C(O[C@@H]1O[C@H](CO)[C@@H](O)[C@H](O)[C@H]1O)c1ccccc1
inactive: outcome (HEK293T [1]) | Potency (C33A) | outcome (CASKI) | Potency (Es-2) | Potency (HeLa) | Potency (Hek293T [2]) | Potency (JEG-3) | Potency (OV90) | Potency (SKOV3) | Potency (Tov-21-G) | Potency (Tov112D)

CC(C)=CCC[C@](C)(O[C@@H]1O[C@H](CO)[C@@H](O)[C@H](O)[C@H]1O)[C@H]1CC[C@]2(C)[C@@H]1[C@H](O)CC1[C@@]3(C)CC[C@H](O)C(C)(C)C3[C@@H](O[C@@H]3O[C@H](CO)[C@@H](O)[C@H](O)[C@H]3O[C@@H]3O[C@@H](C)[C@H](O)[C@@H](O)[C@H]3O)C[C@]12C (some centres undefined)
inactive: outcome (NIH3T3) inactive [at 9.27 µM] | activity change, negative = cytotoxicity (C33A) -11.8% [at 11.6 µM] | activity change, negative = cytotoxicity (CAOV3) -9.95% [at 11.6 µM] | activity change, negative = cytotoxicity (CASKI) -3.66% [at 11.6 µM] | activity change, negative = cytotoxicity (Es-2) 5.12% [at 11.6 µM] | activity change, negative = cytotoxicity (HeLa) 11.5% [at 11.6 µM] | activity change, negative = cytotoxicity (Hek293T [2]) -2.65% [at 11.6 µM] | activity change, negative = cytotoxicity (JEG-3) -0.108% [at 11.6 µM] | activity change, negative = cytotoxicity (OV90) -3.64% [at 11.6 µM] | activity change, negative = cytotoxicity (PA-1) 24.4% [at 11.6 µM] | activity change, negative = cytotoxicity (SKOV3) 18.8% [at 11.6 µM] | activity change, negative = cytotoxicity (Tov-21-G) -0.988% [at 11.6 µM] | activity change, negative = cytotoxicity (Tov112D) 2.74% [at 11.6 µM]

COC(=O)C1=COC(O[C@@H]2O[C@H](CO)[C@@H](O)[C@H](O)[C@H]2O)C2C(C)C(=O)CC12 (some centres undefined)
inactive: outcome (NIH3T3) | Potency (C33A) | Potency (CAOV3) | outcome (CASKI) | Potency (Es-2) | Potency (HeLa) | Potency (Hek293T [2]) | Potency (JEG-3) | Potency (OV90) | Potency (PA-1) | Potency (SKOV3) | Potency (Tov-21-G) | Potency (Tov112D)

COC(=O)C1=CO[C@@H](O[C@@H]2O[C@H](CO)[C@@H](O)[C@H](O)[C@H]2O)[C@@H]2[C@@H](C)[C@@H](OC(=O)/C=C/c3ccccc3)[C@@H](O)[C@H]12
inactive: outcome (NIH3T3) inactive [at 17.4 µM] | Potency (C33A) | Potency (CAOV3) | outcome (CASKI) | Potency (Es-2) | Potency (HeLa) | Potency (Hek293T [2]) | Potency (JEG-3) | Potency (OV90) | Potency (PA-1) | Potency (SKOV3) | Potency (Tov-21-G) | Potency (Tov112D)

CC(=O)OC1CCC2(C)C(CCC3(C)C2CC=C2C4CC(C)(C)CCC4(C)CCC23C)C1(C)C(=O)O (centres undefined)
inactive: outcome (HEK293T [1]) inactive [at 17.4 µM] | Potency (C33A) | outcome (CASKI) | Potency (Es-2) | Potency (HeLa) | Potency (Hek293T [2]) | Potency (JEG-3) | Potency (OV90) | Potency (PA-1) | Potency (SKOV3) | Potency (Tov-21-G) | Potency (Tov112D)

CO[C@@H]1[C@]2(O)C(=O)N3/C=C\C(C)(C)c4[nH]c5ccccc5c4/C=C\3C(=O)N2[C@]23[C@H](CO)C(C)(C)N2c2ccccc2[C@]13O
inactive: outcome (NIH3T3) inactive [at 17.4 µM] | Potency (C33A) | Potency (CAOV3) | outcome (CASKI) | Potency (Es-2) | Potency (HeLa) | Potency (Hek293T [2]) | Potency (JEG-3) | Potency (OV90) | Potency (PA-1) | Potency (SKOV3) | Potency (Tov-21-G) | Potency (Tov112D)

CC(O)C1NC(=O)C2CCCN2C1=O (centres undefined)
inactive: outcome (HEK293T [1]) inactive [at 92 µM] | Potency (C33A) | Potency (CAOV3) | outcome (CASKI) | Potency (Es-2) | Potency (HeLa) | Potency (JEG-3) | Potency (OV90) | Potency (PA-1) | Potency (Tov-21-G) | Potency (Tov112D)

CC(C)C1CCC(CO)=CC1/C=C(\CO)C(=O)OCC1(O)CCC(C(C)C)C2C=C(C(=O)O)COC(=O)C21 (centres undefined)
inactive: outcome (HEK293T [1]) inactive [at 17.4 µM] | Potency (C33A) | outcome (CASKI) | Potency (Es-2) | Potency (HeLa) | Potency (Hek293T [2]) | Potency (JEG-3) | Potency (OV90) | Potency (PA-1) | Potency (SKOV3) | Potency (Tov-21-G) | Potency (Tov112D)

COc1c2c(c(C)c3c1C(=O)OC3)OC1(C)CC(O)C34OC(OC)(CCC3(C)C1C2)OC4(C)CO (centres undefined)
inactive: outcome (NIH3T3) inactive [at 17.4 µM] | Potency (C33A) | Potency (CAOV3) | outcome (CASKI) | Potency (Es-2) | Potency (HeLa) | Potency (Hek293T [2]) | Potency (JEG-3) | Potency (OV90) | Potency (PA-1) | Potency (SKOV3) | Potency (Tov-21-G) | Potency (Tov112D)

C=C(CCO)C(=O)OCC1OCC(OC(=O)C(=C)CCO[C@@H]2O[C@H](COC(=O)C(=C)CCO[C@@H]3O[C@H](CO)[C@@H](O)[C@H](O)[C@H]3O)[C@@H](O)[C@H](O)[C@H]2O)C(O)C1O (some centres undefined)
inactive: outcome (HEK293T [1]) inactive [at 17.4 µM] | Potency (C33A) | outcome (CASKI) | Potency (Es-2) | Potency (HeLa) | Potency (Hek293T [2]) | Potency (JEG-3) | Potency (OV90) | Potency (PA-1) | Potency (Tov-21-G) | Potency (Tov112D)

CCOC(=O)C(CCc1ccccc1)NC1CCCN2CCCC(C(=O)O)N2C1=O (centres undefined)
inactive: outcome (HEK293T [1]) | Potency (C33A) | Potency (CAOV3) | Potency (Es-2) | Potency (HeLa) | Potency (Hek293T [2]) | Potency (JEG-3) | Potency (OV90) | Potency (PA-1) | Potency (Tov-21-G) | Potency (Tov112D)

COc1ccc2c(c1)N1C(=O)C[C@@]34C=CC[N@+]5([O-])CC[C@H]2[C@H](CC3)[C@@]145
inactive: outcome (HEK293T [1]) | Potency (C33A) | Potency (CAOV3) | outcome (CASKI) | Potency (Es-2) | Potency (HeLa) | Potency (Hek293T [2]) | Potency (JEG-3) | Potency (SKOV3) | Potency (Tov-21-G) | Potency (Tov112D)

C/C(=C\CC/C(C)=C/CC[C@]1(C)CCc2cc(O)cc(C)c2O1)CC/C=C(\C)C(=O)O
inactive: outcome (NIH3T3) inactive [at 17.4 µM] | Potency (C33A) | Potency (CAOV3) | outcome (CASKI) | Potency (Es-2) | Potency (HeLa) | Potency (Hek293T [2]) | Potency (JEG-3) | Potency (OV90) | Potency (PA-1) | Potency (SKOV3) | Potency (Tov-21-G) | Potency (Tov112D)

C=C1CCc2occ(C)c2[C@H]2[C@H]1[C@@]13O[C@@]1(C[C@@H](C)[C@H]3OC(C)=O)[C@H]1O[C@@]21C
inactive: outcome (HEK293T [1]) | Potency (C33A) | Potency (CAOV3) | outcome (CASKI) | Potency (Es-2) | Potency (HeLa) | Potency (Hek293T [2]) | Potency (JEG-3) | Potency (PA-1) | Potency (SKOV3) | Potency (Tov-21-G) | Potency (Tov112D)

O=C(O)CC1(O)C(=O)Nc2ccccc21 (centres undefined)
inactive: outcome (HEK293T [1]) inactive [at 92 µM] | Potency (C33A) | Potency (CAOV3) | outcome (CASKI) | Potency (Es-2) | Potency (Hek293T [2]) | Potency (JEG-3) | Potency (OV90) | Potency (PA-1) | Potency (SKOV3) | Potency (Tov-21-G) | Potency (Tov112D)

CC(C)=C1C[C@@]2(C)C(=CC1=O)CC[C@@H](O)[C@@H]2C
inactive: outcome (HEK293T [1]) | Potency (C33A) | outcome (CASKI) | Potency (Es-2) | Potency (HeLa) | Potency (Hek293T [2]) | Potency (JEG-3) | Potency (OV90) | Potency (PA-1) | Potency (SKOV3) | Potency (Tov-21-G) | Potency (Tov112D)

Cn1nccc1-c1ccccc1Oc1ccc(S(=O)(=O)Nc2nccs2)cc1C#N
inactive: outcome (HEK293T [1]) | Potency (C33A) | Potency (CAOV3) | outcome (CASKI) | Potency (Es-2) | Potency (HeLa) | Potency (Hek293T [2]) | Potency (JEG-3) | Potency (PA-1) | Potency (Tov-21-G) | Potency (Tov112D)
